Screens from PubChem BioAssay.
MCL1-BIM inh: inhibitors of MCL1 binding to BIM-BH3, primary screen, biochemical, fluorescence polarization | AID 2057, 2009 | GST-MCL1 / FITC-Bim-BH3 fluorescence polarization | Induced myeloid leukemia cell differentiation protein Mcl-1 (Homo sapiens), Q07820 | inhibition, % at 10.9 µM | hit rate 0.68% among 320,000;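 active = inhibition above the mean inhibition of all tested compounds plus 3 SD, set per campaign, cut at about 40% in these data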;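 note: 0% = DMSO wells and 100% = unlabeled Bim-BH3 peptide control; higher means more loss of mP so more displacement of Bim peptide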
Target sequence (Q07820 whole entry, looked up): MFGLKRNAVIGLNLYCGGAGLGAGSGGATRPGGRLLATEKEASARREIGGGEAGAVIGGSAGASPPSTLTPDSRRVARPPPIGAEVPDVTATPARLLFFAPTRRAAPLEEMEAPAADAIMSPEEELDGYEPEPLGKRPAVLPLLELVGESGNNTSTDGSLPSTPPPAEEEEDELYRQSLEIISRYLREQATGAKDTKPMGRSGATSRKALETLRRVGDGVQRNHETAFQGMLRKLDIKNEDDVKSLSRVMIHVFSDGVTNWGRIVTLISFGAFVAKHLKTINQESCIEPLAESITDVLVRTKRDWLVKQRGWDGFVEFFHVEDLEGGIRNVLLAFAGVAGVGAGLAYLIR
MEX-5 binding: MEX-5 zinc finger RNA-binding disruptors – biochemical, C. elegans, fluorescence polarization, MLPCN library, primary screen; MEX-5/FITC-TCR2 RNA binding; stronger effect = lower value; Zinc finger protein mex-5 (Caenorhabditis elegans), Q9XUB2; activity score (negative = inhibition of binding), % at 10 µM; AID 1832, 2009; hit rate 0.38% among 300,000;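 active = inhibition past about -25% in most replicates, and total fluorescence under double the plate's negative control median, limit read from the data; inconclusive = replicates evenly split on the limit, or fluorescence at least double controls; inactive = too little inhibition in most replicates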;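 note: 0% = DMSO and -100% = 5 µM competing unlabeled TCR2 RNA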
EBV gp42 block: Epstein-Barr virus gp42 inhibitors, primary screen, biochemical, uHTS, fluorescence polarization; hit rate 0.42% among 220,000; Glycoprotein 42 (Epstein-Barr virus (strain AG876)), Q1HVG2; inhibition, % (tested at 21.74 µM); Fluorescence polarization binding assay, mP read-out; AID 1085, 2008; in the data active = inhibition above about 50%
Bcl-xL primary: inhibitors of human Bcl-xL, primary screen, biochemical, fluorescence polarization, HTS | hit rate 0.7% among 320,000 | inhibition, % at 10.9 µM | GST-Bcl-xL / FITC-Bim BH3 peptide fluorescence polarization;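 active = inhibition above the mean of all tested compounds plus 3 SD, cutoff set per campaign, cut at about 30% in these data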;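 note: 0% = DMSO wells and 100% = unlabeled Bim-BH3 peptide competitor; inhibitors lower millipolarization by displacing the labeled peptide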
Target sequence (Q07817 whole entry, looked up): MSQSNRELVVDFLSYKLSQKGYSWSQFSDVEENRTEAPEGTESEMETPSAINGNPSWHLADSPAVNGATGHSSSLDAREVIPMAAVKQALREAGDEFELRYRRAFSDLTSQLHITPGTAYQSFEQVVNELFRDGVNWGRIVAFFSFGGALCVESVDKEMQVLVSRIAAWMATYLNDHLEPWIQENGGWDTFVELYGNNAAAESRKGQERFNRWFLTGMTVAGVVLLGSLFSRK
GLD-1 RNA inh: GLD-1/TGE RNA complex disruptors, primary screen, biochemical, fluorescence polarization; purified GLD-1 + fluorescein TGE RNA; inhibition, % at 5.96 µM; hit rate 0.44% among 320,000; AID 2280, 2010;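 active = percent inhibition above a per-plate cutoff, the plate mean of test compounds plus 3 SD, cut at about 30% in these data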;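 note: 0% = DMSO wells with GLD-1 and probe and 100% = wells lacking GLD-1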
Bcl-xL conf: Bcl-xL inhibitors blocking Bim BH3 binding, confirmation, counter-screen for MCL1 inhibitor project, biochemical, fluorescence polarization; shares compounds with MCL1-BIM inh; hit rate 54% among 1,700; inhibition, % at 10.9 µM; GST-Bcl-xL / FITC-Bim BH3 peptide FP binding;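 active = inhibition above a cutoff equal to the mean inhibition of all tested compounds plus 3 SD, cut at about 30% in these data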;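 note: 0% = DMSO wells and 100% = unlabeled Bim BH3 control peptide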
MCL1 BIM confirm: inhibitors of MCL1 binding to BIM-BH3, confirmation, biochemical, fluorescence polarization, triplicate; shares compounds with MCL1-BIM inh; GST-MCL1 / FITC-Bim-BH3 fluorescence polarization; inhibition, % at 10.9 µM; hit rate 61% among 1,700; AID 2168, 2009;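 active = inhibition above the average of all tested compounds plus 3 SD, cut at about 40% in these data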;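 note: 0% = DMSO wells and 100% = unlabeled Bim-BH3 control peptide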
* hit, by the source's call. The list is not random: actives were taken first. Their share in the collection is about 1.3%.

For CSc1ccccc1NC(=O)C1CCCN(S(C)(=O)=O)C1 (centres undefined) the results were MCL1-BIM inh -6, MEX-5 binding 3, Bcl-xL primary 1 and GLD-1 RNA inh 8.
O=C(CSc1ccccn1)Nc1ccc2c(c1)C(=O)c1ccccc1C2=O was read as MCL1-BIM inh 55*, MEX-5 binding -2, EBV gp42 block 52*, Bcl-xL primary 14, GLD-1 RNA inh 4, Bcl-xL conf 29 and MCL1 BIM confirm 60*.
For O=C(O)C1Nc2c(C(=O)N3CCOCC3)cccc2C2C=CCC12 (centres undefined) the results were MCL1-BIM inh 68*, MEX-5 binding -57*, EBV gp42 block -3, Bcl-xL primary 50*, GLD-1 RNA inh 17, Bcl-xL conf 42* and MCL1 BIM confirm 72*.
For O=C(COC(=O)c1cc(-c2cccc3ccccc23)nc2ccccc12)NC1CCS(=O)(=O)C1 (centres undefined) the results were MCL1-BIM inh 185*, MEX-5 binding -16, EBV gp42 block 45, Bcl-xL primary 152*, GLD-1 RNA inh 97*, Bcl-xL conf 63* and MCL1 BIM confirm 80*.
Screening O=C(O)C1Sc2[nH]c(=O)sc2C2c3ccc(O)cc3OC(=O)C12 (centres undefined) returned MCL1-BIM inh 82*, MEX-5 binding inconclusive, EBV gp42 block 41, Bcl-xL primary 67*, GLD-1 RNA inh 73*, Bcl-xL conf 46* and MCL1 BIM confirm 49*.
CCN1C(=O)/C(=C\c2ccc(-c3cccc(C(=O)OC)c3)o2)SC1=Nc1ccc(C(=O)O)cc1 was read as MCL1-BIM inh 8, MEX-5 binding -9, Bcl-xL primary 6 and GLD-1 RNA inh -3.
Screening O=C(CNC(=O)c1ccccc1Br)N/N=C\c1cc([N+](=O)[O-])cc(Br)c1O returned MCL1-BIM inh 42*, MEX-5 binding -5, Bcl-xL primary 9, GLD-1 RNA inh 0, Bcl-xL conf 8 and MCL1 BIM confirm 36.
For O=c1cc(CN2CCCc3ccccc32)nc2sccn12 the results were MCL1-BIM inh active, MEX-5 binding inconclusive, EBV gp42 block 39, Bcl-xL primary 199*, GLD-1 RNA inh -9, Bcl-xL conf 134* and MCL1 BIM confirm 166*.
Screening COC(=O)c1c(C(=O)OC)c2ccccn2c1C(=O)c1ccccc1 returned MCL1-BIM inh -8, MEX-5 binding 0, Bcl-xL primary 4 and GLD-1 RNA inh 7.
`COC(=O)C1=C(C)NC(C)=C(C(=O)OC)C1c1cn(-c2ccccc2)nc1-c1ccco1` gave MCL1-BIM inh 8, MEX-5 binding 0, EBV gp42 block 6, Bcl-xL primary 5 and GLD-1 RNA inh 5.
Screening Cc1cccn2c(=O)c3cc(C(=O)NCC4CCCO4)c(=N)n(C4CCCCC4)c3nc12 (centres undefined) returned MCL1-BIM inh 6, MEX-5 binding 10, Bcl-xL primary 11 and GLD-1 RNA inh -8.
CCOc1ccc2nc(COC(=O)c3cccc([N+](=O)[O-])c3)c(C(C)=O)[n+]([O-])c2c1 was read as MCL1-BIM inh 0, MEX-5 binding -1, EBV gp42 block -8, Bcl-xL primary -3 and GLD-1 RNA inh 1.
For Cn1nc([N+](=O)[O-])c(C(C#N)c2nc3ccccc3n2C)c(Cl)c1=O (centres undefined) the results were MCL1-BIM inh 91*, MEX-5 binding -28*, EBV gp42 block 80*, Bcl-xL primary 79*, GLD-1 RNA inh 51*, Bcl-xL conf 84* and MCL1 BIM confirm 90*.
For O=C1c2cccc3c(N4CCCCC4)ccc(c23)C(=O)N1c1ccccn1 the results were MCL1-BIM inh 172*, MEX-5 binding -69*, EBV gp42 block 129*, Bcl-xL primary 122*, GLD-1 RNA inh 161*, Bcl-xL conf 154* and MCL1 BIM confirm 179*.
`C[C@H](NC(=O)C1CC(=O)N(c2ccc3c(c2)OCO3)C1)C(=O)NC1CCCC1` (some centres undefined) gave MCL1-BIM inh 1, MEX-5 binding -2, Bcl-xL primary 5 and GLD-1 RNA inh -3.
Screening COC(=O)c1ccc(OC)c(CN2CCCN(Cc3cc(C)ccc3C)S2(=O)=O)c1 returned MCL1-BIM inh -3, MEX-5 binding 1, Bcl-xL primary 5 and GLD-1 RNA inh -1.
CCN(C(=O)C(C)N1C(=O)/C(=C/c2ccco2)SC1=S)C1CCS(=O)(=O)C1 (centres undefined) was read as MCL1-BIM inh 59*, MEX-5 binding -1, Bcl-xL primary 33*, GLD-1 RNA inh 12, Bcl-xL conf 25 and MCL1 BIM confirm 56*.
`O=c1c(-c2ccc([N+](=O)[O-])cc2)coc2c(O)c(O)ccc12` gave MCL1-BIM inh 45*, MEX-5 binding -10, EBV gp42 block -3, Bcl-xL primary 26, GLD-1 RNA inh 3, Bcl-xL conf 43* and MCL1 BIM confirm 63*.
`COC(=O)CCC(=O)OC1(C)C(=O)C=C2C=C3CCCN3C=C2C1=O` (centres undefined) gave MCL1-BIM inh 48*, MEX-5 binding -6, EBV gp42 block 11, Bcl-xL primary 22, GLD-1 RNA inh 12, Bcl-xL conf 33* and MCL1 BIM confirm 32.
For Cc1cc(C)c2c(c1)NC(C(=O)O)C1CC=CC21 (centres undefined) the results were MCL1-BIM inh 115*, MEX-5 binding -38*, Bcl-xL primary 69*, GLD-1 RNA inh 3, Bcl-xL conf 45* and MCL1 BIM confirm 92*.
`Cc1cc2nc(N)sc2cc1[N+](=O)[O-]` gave MCL1-BIM inh 6, MEX-5 binding -1, EBV gp42 block -3, Bcl-xL primary 6 and GLD-1 RNA inh -3.
`c1ccc(N2CCN(Cc3cn4cccnc4n3)CC2)cc1` gave MCL1-BIM inh -2, MEX-5 binding 1, EBV gp42 block -27, Bcl-xL primary 3 and GLD-1 RNA inh 5.
O=C1NC(=O)[C@@H]2C3c4ccccc4C=CN3[C@H](C(=O)c3cccs3)[C@H]12 (some centres undefined) was read as MCL1-BIM inh 124*, MEX-5 binding -53*, EBV gp42 block 88*, Bcl-xL primary 123*, GLD-1 RNA inh 102*, Bcl-xL conf 61* and MCL1 BIM confirm 87*.
